Screening data from PubChem.
Shown are actives, neighbours in structure and some others; about 4.7% of the full set was active somewhere.
proKLK7 act – proKLK7 zymogen activators, primary screen, biochemical, fluorescence intensity; Kallikrein-7 (Homo sapiens), P49862; purified proKLK7, EDANS-DABCYL substrate fluorescence; 100% is mature enzyme control, 0% vehicle; activation, % at 7 µM; 0.9% of 370,000 active;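 active means activation above the mean of all tested compounds plus 3 SD, computed per campaign excluding outliers beyond control limits, cut at about 13% in these data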
ADAM10 inh – human ADAM10 inhibitors, primary screen, biochemical, QFRET, HTS | AID 720582, 2013 | 0.62% of 370,000 active | Disintegrin and metalloproteinase domain-containing protein 10 (Homo sapiens), O14672 | recombinant ADAM10, EDANS/DABCYL FRET peptide cleavage, 3 h | inhibition, % at 7 µM;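 active means inhibition above a per-campaign cutoff equal to the mean of compounds falling between control-based bounds plus 3 SD, cut at about 20% in these data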
MPTP inh – mitochondrial permeability transition pore inhibitors, primary screen, biochemical, isolated mouse mitochondria, absorbance. 1.4% of 360,000 active. Ca2+ swelling absorbance, 30 min. inhibition, % at 10 µM;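 active means inhibition of 50% or more, scaled per plate between neutral and stimulator controls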
rCAG binder – binders of r(CAG) RNA repeats, primary screen, biochemical, fluorescence. inhibition, % at 3 µM. 1.3% of 370,000 active. r(CAG) RNA repeat, TO-PRO-1 dye displacement fluorescence;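 active means inhibition above the plate cutoff, the mean of all test compounds on that plate plus 3 SD, cut at about 35% in these data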;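 further: higher means more dye released from RNA so lower well fluorescence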
ADAM17 inh – ADAM17 inhibitors, primary screen, biochemical, QFRET. Disintegrin and metalloproteinase domain-containing protein 17 (Homo sapiens), P78536. recombinant ADAM17, EDANS/DABCYL FRET peptide cleavage. inhibition, % at 6.95 µM. 0.83% of 370,000 active;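 active means inhibition above the mean of compounds lying between control limits plus 3 SD, set per campaign, cut at about 8.5% in these data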
Pemphigus Ab inh – inhibitors of pemphigus antibody binding to DSG3, primary screen, biochemical, bead-based, flow cytometry, scFv-GFP | DSG3-coupled beads, scFv-anti-DSG3-GFP binding; active compounds read low | binding (percent of control), % at 10 µM | 0.48% of 310,000 active;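 active means binding more than 3 SD below its plate's average and above zero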;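 further: hits lower antibody fragment binding to DSG3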
MPTP counter – fluorescence retest of MPTP screen hits in isolated mitochondria, single concentration; inhibition, % at 10 µM; 78% of 5,000 active; membrane potential, Rhodamine 123 fluorescence; shares compounds with MPTP inh; in the data active means inhibition above about 22%
MPTP abs DR – mitochondrial permeability transition pore inhibitors, dose response, biochemical, absorbance, uHTS hits; shares compounds with MPTP inh; isolated mitochondria swelling; IC50, µM; 58% of 780 active; AID 651561, 2012; in the data active means IC50 below about 20 µM
MPTP counter DR – fluorescent counter-screen in isolated mitochondria, dose response, counter-screen for MPTP inhibitor project, biochemical, fluorescence, uHTS hits | IC50, µM | 49% of 780 active | shares compounds with MPTP inh | AID 651564, 2012 | isolated mitochondria counterscreen, fluorescence read-out; in the data active means IC50 below about 80 µM
Hits are given with their value; n = inactive; x = no result given; ! = not active in a repeat.

SMILES	proKLK7 act	ADAM10 inh	MPTP inh	rCAG binder	ADAM17 inh	Pemphigus Ab inh	MPTP counter	others
COc1ccc(CN(C)Cc2c(O)ccc3cc(Br)ccc23)cc1OC	n	n	68.5	n	n	x	50.4
Cc1c(CCOC(=O)C2C3CC4CC(C3)CC2C4)sc[n+]1CC(=O)c1ccc(Br)cc1 (centres undefined)	n	n	100!	n	n	n	n	MPTP abs DR=3.7;MPTP counter DR=21
COc1ccc(NS(=O)(=O)c2cc([N+](=O)[O-])ccc2N/N=C\c2c(C)[nH]c3ccccc23)cc1	n	n	n	n	n	n	x
CN(C)S(=O)(=O)NCC1CCCN(Cc2cc3ccccc3s2)C1 (centres undefined)	n	n	n	n	n	n	x
COC(=O)c1ccc(CNC(=O)C23CC4CC(CC(C4)C2)C3)cc1	n	n	n	n	n	n	x
CCc1ccccc1NC(=O)c1sc2nc(C)cc(C)c2c1N	n	n	n	n	n	n	x
O=C(O)/C(=C\c1ccc(Cl)cc1)c1ccc(S(=O)(=O)N2CCCC2)s1	n	n	n	n	n	n	x
C[C@H](CO)N1C[C@H](C)[C@H](CN(C)C(=O)Nc2cccc(F)c2)Oc2cc(C#CC3(O)CCCC3)ccc2S1(=O)=O	n	n	n	n	n	n	x
O=C(O)c1ccccc1C(=O)Nc1cccc([N+](=O)[O-])c1	n	n	n	n	n	n	x
CC(CCCC(C)(C)O)NC(=O)c1cc(COc2ccc3ncccc3c2)on1 (centres undefined)	n	n	92.3	n	n	n	78.8
CCOC(=O)c1cc2ccc(OC)c(OC)c2c(=O)s1	n	n	n	n	n	n	x
O=C(NNc1nc2ccc(F)cc2s1)c1cccc(F)c1	n	n	92.2	n	n	n	75.6
Cc1ccc(S(=O)(=O)NNC(=O)C2CC=CCC2C(=O)O)cc1 (centres undefined)	n	n	55.4	n	n	n	n	MPTP abs DR=n;MPTP counter DR=n
CCCCNC(=S)Nc1ccc(SC(F)F)cc1	n	n	97.8	n	n	n	73.0
COc1ccc(C2C(C#N)=C(N)OC3=C2C(=O)CC(C)(C)C3)c([N+](=O)[O-])c1OC (centres undefined)	n	n	n	n	n	x	x
Fc1ccc(CNC(=S)Nc2ccc(Cl)cc2Cl)cc1	n	n	100	n	n	n	106
NS(=O)(=O)c1ccc(NC(=O)CSc2nc3c(c(=O)[nH]2)CCCC3)cc1	n	n	n	n	n	x	x
CCCCc1c(-c2ccccc2OC)ncn1CCc1ccccc1OC	n	n	80.5	n	n	x	114.6
CCCSc1nnc(NC(=O)Nc2ccccc2)s1	n	n	90.2	n	n	n	78.0
Cc1cc(C(=O)COc2ccccc2C(N)=O)c(C)n1CC1CCCO1 (centres undefined)	n	n	92.9	n	n	n	79.9
COc1ccc(NC(=O)CCC(=O)NCCO)cc1	n	n	n	n	n	n	x
CCCCCc1c(-c2ccccc2OC)ncn1CCc1ccccc1OC	n	n	81.4	n	n	x	113.0
COC(=O)Cc1c(C)c2ccc(OCc3nn[nH]n3)c(C)c2oc1=O	n	n	n	n	n	n	x
O=C(COc1ccccc1)NC(NC(=S)Nc1ccccc1O)C(Cl)(Cl)Cl (centres undefined)	n	n	73	n	n	n	74
COC(=O)C1=C(C)N(Cc2ccc(F)cc2)C(=S)NC1c1ccc(Cl)cc1 (centres undefined)	n	n	x	n	n	x	x
SMILES	proKLK7 act	ADAM10 inh	MPTP inh	rCAG binder	ADAM17 inh	Pemphigus Ab inh	MPTP counter	others
CCCc1c(-c2ccccc2OC)ncn1CCc1ccccc1OC	n	n	x	n	n	x	x
COc1ccc(NS(=O)(=O)c2cccc(NC(=O)CCS(=O)(=O)c3ccccc3)c2)cc1	n	n	55.4	n	n	n	n	MPTP abs DR=n;MPTP counter DR=57.4
COC(=O)c1ccc(CNc2ccc(C(C)=O)cc2)cc1	n	n	n	n	n	x	x
COc1ccc(-c2cc(=O)oc3cc(O)ccc23)cc1	n	n	n	n	n	n	x
O=c1cc(C(F)(F)F)[nH]c2ccc(C(F)(F)F)cc12	n	n	61	n	n	n	82
CCOc1ccc(NC(=S)Nc2ccc(F)cc2)cc1	n	n	n	n	n	n	x
CCCCn1c(N)c(N(CCOC)C(=O)c2cc(S(=O)(=O)N3CCCCC3)ccc2C)c(=O)[nH]c1=O	n	n	n	n	n	n	x
CCOC(=O)c1oc2c(CN3CCN(C)CC3)c(O)ccc2c(=O)c1-c1ccccc1OC	n	n	n	n	n	n	x
COc1cccc(CNC(=O)C2CCCN(c3ncccn3)C2)c1OC (centres undefined)	n	n	x	n	n	x	x
CN(CC(=O)Nc1ccc(F)cc1Cl)Cc1cccs1	n	n	n	n	n	n	x
O=S(=O)(Nc1nc2ccccc2nc1N1CCN(c2ccccc2F)CC1)c1ccc(Cl)cc1	n	n	79.3	n	n	n	88.0
CC(C)C[C@@H]1Cc2[nH][nH]c(=O)c2[C@H](C)O1	n	n	n	n	n	x	x
O=C(Nc1sc2c(c1C(=O)NCCCO)CCCC2)c1ccccc1	n	n	n	n	n	n	x
CC(C)NC(=O)Nc1cccc(Cl)c1	n	n	n	n	n	n	x
Cc1nnsc1SCCNC(=O)Nc1ccc(Cl)cc1	n	n	88	n	n	n	90
Cc1ccc(-c2nsc(SCC(=O)Nc3ccc4c(c3)OCO4)n2)cc1	n	n	95.5	n	n	n	88.6
C=CCn1c(C)cc(C(=O)CSc2nc3ccccc3[nH]2)c1C	n	n	n	n	n	n	x
CCN(CC)c1ccc(/C=C/c2ccc3ccc(OC)cc3[n+]2CC)cc1	n	n	64.1	n	n	n	63.0
CCOCC(=O)Nc1cc(-c2cn3cccnc3n2)ccc1C	x	x	n	x	x	x	x
CCOC(=O)COc1ccc2c(=O)c(-c3ccccc3)coc2c1	n	n	n	n	n	n	x
